For test [1], the target named is Cellular tumor antigen p53 (Homo sapiens) (UniProt P04637). The test is described as follows: Primary qHTS for small molecule compounds that upregulate eGFP-tagged delta133p53alpha (in N-terminal) cells. (AID 2060322). Also: nearly all actives have a fitted effect of over 75% in size. Also: potency is read from the fitted curve at half-maximal effect.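 As to activation: cells pre-induced with doxycycline then dosed without doxycycline; 0% = DMSO vehicle and 100% = reference activator.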 The note with it: NCI-H358 eGFP-delta133p53alpha fluorescence, 24 h; activation: active compounds read high. Put shortly:
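NCI-H358 cells pre-induced 24 h with 10 ng/ml doxycycline for eGFP-delta133p53alpha, plated dox-free and exposed 24 h at 37C to titrated compounds. Fixed, Hoechst-stained; gated GFP peak intensity by laser scanning cytometry, normalized to DMSO (0%) and 57.5 uM 5-azacytidine (100%).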
(In general: qHTS replaces the single test concentration by a dilution series.)

The target of test [2] is Aldehyde dehydrogenase, mitochondrial (Homo sapiens) (UniProt P05091). In words: qHTS for Inhibitors of the Aldehyde Dehydrogenase Family (ALDH2) Primary screen (AID 2061308).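 Also: plate controls were vehicle for no effect and reference inhibitor for full effect; nearly all actives have a fitted effect of over 55% in size.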 The settings on record: ALDH2 enzyme inhibition qHTS, 1536-well; series mostly up to 56 µM.
Test [3] addresses Retinaldehyde dehydrogenase 3 (Homo sapiens) (UniProt P47895). In words: qHTS for Inhibitors of the Aldehyde Dehydrogenase Family (ALDH1A3) Primary screen (AID 2061315).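 Also: plate controls were DMSO vehicle for no effect and reference inhibitor for full effect.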 The settings on record: ALDH inhibition qHTS; series mostly up to 56 µM.
Test [4] can be described thus: BET inhibitor-based combinations targeting novel dependencies in MECOM-rearranged (r) AML: SET-2 cell line (AID 2202231). Also: nearly all actives have a fitted effect of over 35% in size. Also: potency is read from the fitted curve at half-maximal effect.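 As to viability: plate controls were DMSO treated cells for no effect and wells without cells for full effect.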 The note with it: SET-2 AML cells viability, CellTiter-Glo luminescence, 48 h; viability: active compounds read low, concentration not given here. Put shortly: (§1)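 Cells were plated at 500 per well and exposed to an 11-point dose series of each drug for 48 hr. Viability was measured by CellTiter-Glo luminescence, normalized to DMSO and empty-well controls, and summarized as AUC and per-cell-line Z-AUC.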

Test [5] in a line: BET inhibitor-based combinations targeting novel dependencies in MECOM-rearranged (r) AML: OCI-AML3 cell line (AID 2202232). Also: nearly all actives have a fitted effect of over 35% in size. Also: potency is read from the fitted curve at half-maximal effect.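 As to viability (% of control): plate controls were DMSO vehicle wells for no effect and wells without cells for full effect.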 The note with it: CellTiter-Glo luminescence, 48 h; Potency: OCI-AML3 viability; series mostly up to 46 µM. The procedure, abridged:
as §1

Test [6] can be described thus: BET inhibitor-based combinations targeting novel dependencies in MECOM-rearranged (r) AML: MV-4-11 cell line (AID 2202233). Also: nearly all actives have a fitted effect of over 45% in size. Also: potency is read from the fitted curve at half-maximal effect. The settings on record: MV-4-11 AML viability, CellTiter-Glo luminescence, 48 h; series mostly up to 46 µM. The procedure, abridged:
(§2)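 Activity is given as area under the curve and as Z-AUC, mean-centred within each cell line. It comes from 11-point dose curves normalized to DMSO and empty wells. CellTiter-Glo luminescence was read after 48 hr drug exposure of 500 cells/well.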
(In ATP-based viability assays light output follows the ATP content of the culture.)

Test [7] is described as follows: BET inhibitor-based combinations targeting novel dependencies in MECOM-rearranged (r) AML: HNT-34 cell line (AID 2202234). Also: nearly all actives have a fitted effect of over 35% in size. Also: potency is read from the fitted curve at half-maximal effect.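 As to viability (% of control): plate controls were vehicle wells for no effect and cell-free wells for full effect.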 The settings on record: HNT-34 AML viability, CellTiter-Glo luminescence, 48 h; series mostly up to 46 µM. The procedure, abridged:
as §2

Test [8] can be described thus: BET inhibitor-based combinations targeting novel dependencies in MECOM-rearranged (r) AML: UCSD-AML1 cell line (AID 2202235). Also: nearly all actives have a fitted effect of over 40% in size. Also: potency is read from the fitted curve at half-maximal effect.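 As to viability (% of control): plate controls were DMSO vehicle wells for no effect and blank wells for full effect.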 The note with it: UCSD-AML1 AML cells viability, CellTiter-Glo, 48 h; series mostly up to 46 µM. Put shortly:
as §2

Test [9] is described as follows: BET inhibitor-based combinations targeting novel dependencies in MECOM-rearranged (r) AML: AML-194 cell line (AID 2202237; also: nearly all actives have a fitted effect of over 40% in size; also: potency is read from the fitted curve at half-maximal effect;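 as to viability (% of control): plate controls were vehicle wells for no effect and wells without cells for full effect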). The note with it: AML-194 (MECOM-r AML) viability, CellTiter-Glo, 48 h; series mostly up to 46 µM. Put shortly:
as §1

Test [10] can be described thus: BET inhibitor-based combinations targeting novel dependencies in MECOM-rearranged (r) AML: AML-191 cell line (AID 2202236; also: nearly all actives have a fitted effect of over 35% in size; also: potency is read from the fitted curve at half-maximal effect;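 as to viability (% of control): plate controls were vehicle wells for no effect and wells without cells for full effect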). The note with it: AML-191 viability, CellTiter-Glo luminescence, 48 h; series mostly up to 46 µM. Put shortly: as §1

Where “and” joins values, the source holds several entries; their conditions need not be identical. Equal entries are not always repeated. Records with an inconclusive call do not appear. Unmarked numbers belong to inactive results. Calls of active or inactive are those of the source. Calls follow the shape of the dose curve; as a rule, active = well fitted curve in the direction sought with a large enough effect; inconclusive = small, poorly fitted or top-dose-only effect, or another doubt; inactive = no such curve, though single readings can be large; an effect the other way counts as inactive or inconclusive.

Chain of Cellular tumor antigen p53 (Homo sapiens) (P04637 whole entry, looked up): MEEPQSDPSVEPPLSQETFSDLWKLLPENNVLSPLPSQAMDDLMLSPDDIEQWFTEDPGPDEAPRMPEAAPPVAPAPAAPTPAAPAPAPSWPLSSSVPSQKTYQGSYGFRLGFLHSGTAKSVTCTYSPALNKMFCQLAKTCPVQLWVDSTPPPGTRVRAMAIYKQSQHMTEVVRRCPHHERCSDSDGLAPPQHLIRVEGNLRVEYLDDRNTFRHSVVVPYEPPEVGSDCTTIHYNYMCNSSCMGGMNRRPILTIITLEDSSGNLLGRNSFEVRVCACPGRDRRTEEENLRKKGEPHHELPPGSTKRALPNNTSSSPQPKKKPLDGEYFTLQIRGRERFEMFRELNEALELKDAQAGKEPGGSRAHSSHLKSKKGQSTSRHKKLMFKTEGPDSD

As a reminder, the viability is a read-out of living cells in per cent, often relative to untreated cells. Take `O=C(NCC1CN(c2ccc(N3CCOCC3=O)cc2)C(=O)O1)c1ccc(Cl)s1` (stereo not given): the activation in test [1] is -11.9% and 7.67%. Also, the Potency entry in test [2], in test [3], in test [5], in test [6], in test [8] and in test [9] was “inactive” throughout. Besides, the viability in test [4] is 94.7%. In test [7], the Potency is 23500 nM (active).
For the compound `CC(C)C[C@H](CO)Nc1nc(S[C@@H](C)c2ccccc2)nc2nc(N)sc12`, the activation in test [1] is 5.67%. The Potency entry in test [2], in [3] and in test [8] was “inactive” in each case. The results for the Potency in test [4], in [5] and in test [6] were 23.5 µM (active), 26.3 µM (active) and 26300 nM (active), respectively.
For the compound `NS(=O)(=O)c1cc(Cl)c(Cl)c(S(N)(=O)=O)c1`, in [1], the activation is -9.17% and 1%. In addition, the Potency entry in test [2], in [3], in [5], in test [6], in [7] and in [8] was “inactive” in each case. Further, the Potency entry in [10] and in [9] was “inactive” throughout. Also, in [4], the viability was 115%.
Take `CCN1CCN(Cc2ccc(NC(=O)c3ccc(C)c(NC(=O)c4cncc(-c5cccs5)c4)c3)cc2C(F)(F)F)CC1`: the Potency in [1] was 26.9 µM (active); in test [4], 5.9 µM (active); in [5], 4.17 µM (active); in [6] it was 118 nM (active); in test [7] it was 14.8 nM (active); in test [10], 1.05 µM (active). The Potency in test [9] was 1.18 µM (active). The Potency result in test [2] and in [3] was “inactive” in each case.
For the compound `COc1ccc(Cc2ccc(NC(N)=O)cc2)cc1-c1cccc(Cl)c1`, the activation in test [1] was 2.49%. Moreover, the Potency entry in test [2], in test [3], in test [5], in test [6], in [7] and in test [8] was “inactive” throughout. In test [9], the Potency entry is “inactive”. For the same compound, in test [4], the viability is 103%.
As to `Cc1cc(Nc2cc(N3CCN(C)CC3)nc(/C=C/c3ccccc3)n2)n[nH]1`, the Potency is 30.1 µM (active) in test [1]; 13.2 µM (active) in [4]; 8.33 µM (active) in [5]; 132 nM (active) in test [6]; 525 nM (active) in [7]; 2.95 µM (active) in test [8]. The Potency in [10] is 2.09 µM (active); in test [9], 1.18 µM (active). Moreover, the Potency result in [2] and in test [3] was “inactive” in each case.
On to `CC1CCC(n2c3cnccc3c3cnc(Nc4ccc5c(n4)CCN(C(=O)CO)C5)nc32)CC1` (stereo not given), for which the Potency was 23.9 µM (active) in [1], 152 nM (active) in test [6] and 1.21 µM (active) in test [9]. The Potency entry in [2] and in [3] was “inactive” each time. In [4], the viability is 105%. Further, the viability (% of control) in [5] is 86.5% [at 8.46 µM]; in [7], 92.3% [at 8.46 µM].
`FC(F)(F)c1ccc(/C=C/c2nc(COc3ccc(CCCCn4ccnn4)cc3)co2)cc1`: the activation in [1] was 18.8%. The Potency entry in test [2], in test [3], in test [7], in [8] and in [9] was “inactive” in each case. Further, the Potency was 0.0742 µM (active) in test [4], 0.372 µM (active) in test [5] and 29.5 nM (active) in test [6].
With `Cn1ncc2cc(-c3cnc(N)c(Cl)c3N3CCC4(CCNC4=O)CC3)ccc21`, in [1], the activation is -11.6%. For the same compound, the Potency entry in test [2], in test [3] and in test [5] was “inactive” each time. For the same compound, in [4], the viability was 103%. The figures for the Potency in test [6], in test [8] and in test [10] were 5250 nM (active), 10.5 µM (active) and 0.296 µM (active), respectively.
As for `NC(=O)c1cccc2[nH]c(-c3ccc([C@H]4CCCN4)cc3F)nc12`, the activation in test [1] was 28.6%. In addition, the Potency result in [2], in test [3] and in test [8] was “inactive” in each case. In addition, the Potency was 20.9 µM (active) in [4], 20.9 µM (active) in [5], 16600 nM (active) in test [6] and 16.6 µM (active) in [10].
For the compound `Nc1ccc(/C=C/C(=O)NCc2cc3cc(-c4ccc(C(=O)N5CCC(F)(F)CC5)cc4)cc(-c4ccc(F)cc4)c3o2)cn1`, in [1], the activation is -7%. For the same compound, the Potency entry in [2] and in test [3] was “inactive” throughout. Further, the viability in test [4] is 104%. Moreover, the Potency was 0.525 µM (active) in [5]; 2350 nM (active) in test [6]; 742 nM (active) in test [7]; 1.18 µM (active) in test [8]; 18.6 µM (active) in test [9].
Regarding `CC1(C)CC(=O)c2c(C(F)(F)F)nn(-c3ccc(C(N)=O)c(NC4CCC(O)CC4)c3)c2C1` (stereo not given), in test [1], the activation is 11.9% and -1.67%. The Potency result in test [2] and in test [3] was “inactive” in each case. Also, the Potency in test [4] is 0.148 µM (active); in test [5], 0.0742 µM (active); in [6] it was 37.2 nM (active); in [8], 0.105 µM (active).
As to `CCc1ccc(C(=O)Nc2cc(CN3CCN(C)CC3)cc(C(F)(F)F)c2)cc1C#Cc1cnc2ccnn2c1`, the Potency in test [1] is 19 µM (active); in test [4], 14.8 µM (active); in [5] it was 10.5 µM (active); in test [6], 7420 nM (active); in [8], 9.34 µM (active); in test [10], 5.9 µM (active). Further, the Potency in test [9] was 5.9 µM (active). Further, the Potency result in [2] and in test [3] was “inactive” in each case.
For the compound `Nc1ccc(C(=O)Nc2cccc(-c3nc(N4CCOCC4)c4oc5ncccc5c4n3)c2)cn1`, in test [1], the activation was 2.12%. The Potency entry in test [2] and in test [3] was “inactive” each time. In addition, the Potency is 16.6 µM (active) in [4]; 9.34 µM (active) in [5]; 14800 nM (active) in test [7]; 9.34 µM (active) in test [8]; 9.34 µM (active) in [10]; 8.33 µM (active) in test [9].
In the case of `CN1CCN(c2ccc(C(=O)Nc3n[nH]c4ccc(Cc5cc(F)cc(F)c5)cc34)c(NC3CCOCC3)c2)CC1`, the Potency was 30.1 µM (active) and 216 nM (active) in test [1]; 16.6 µM (active) in test [4]; 11.8 µM (active) in [5]; 468 nM (active) in test [6]; 3.32 µM (active) in [8]; 5.25 µM (active) in [10]. Besides, the Potency in test [9] was 1.48 µM (active). Besides, the Potency entry in test [2] and in test [3] was “inactive” in each case.

The values above are taken from PubChem BioAssay (NCATS).
